Measurements as given in PubChem BioAssay AID1508600 (Functional Genomics Laboratory (NCATS/FGL), 2020).
In all, about 53,000 sequences went through this assay and about 3,700 (7%) were called active. This is one part of a sample in which actives are shown more often than they occur. Values without a mark were called inactive.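 How the source made its calls: active means gene knockdowns whose robust z-score for IL-1 alpha signal is at least 2 or at most -2, so actives lie on both sides; inactive means the rest.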

Assay: Components of the Cytosolic LPS Sensing Pathway: Gene Identification via Genome-wide siRNA Screen;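 further: robust z of the log signal after scaling to non-targeting control siRNA wells of the plate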
Conditions: RAW264.7 macrophages, IL-1a HTRF, actives lie on both sides, screened at 100 nM (by protocol), cells primed 5 h with Pam3CSK4 first
Method in brief: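 Read-out: IL-1a HTRF on supernatant, divided by plate negative-control median ×100, log-transformed and converted to robust z-score. Cells were RAW264.7 given 100 nM siRNA, Pam3CSK4-primed 5 hours, then LipidA-transfected 24 hour.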

Row | Sequence | z-score
1 | GGAGGUAACGCAUGUUACATT against 4930483J18Rik | 0.393
2 | GGAGGAAAGAAGUCCUACATT against Rnase2b | -0.835
3 | CGCUGAAGUCUUUUCACAATT against Baiap2 | 0.286
4 | GGUACUUUUAUCUUAGCUATT against Paral1 | 0.0889
5 | GGAGAUCCUCAUUUGUGUGTT against Ftmt | -1.99
6 | GCUAGCCAGUGCAUUCACATT against Srp68 | -2.96 (active)
7 | GGUCAUAGCUUAGAAGGUGTT against Rhov | -0.233
8 | GGAACUUCAUCCAAACUGATT against Ap4m1 | -0.12
9 | GGCUUCAGAUUUCGAUAUGTT against Nfkb2 | 1.02
10 | GGCAGUAGUGAACAGAGACTT against Krt222 | -0.199
11 | GGGUCUAGAGUGCAUCUUCTT against Krt78 | 0.418
12 | CGCAUUUUAGUUCAUCUGUTT against Sowahb | -0.669
13 | CCCAUCAUUCCUUUCUUACTT against Ndfip2 | 0.193
14 | GGAAUCUACCACUUGGUUCTT against Chrdl2 | -0.936
15 | GGAGCUUCGUGGAUAAGAGTT against Padi3 | -1.79
16 | GGAAGUGGUGGCCAUCAAGTT against Stk25 | 1.08
17 | GGAAGUUGUUGGGAACUUCTT against Afmid | -0.401
18 | GGCCCAACAUAUAUCAAAUTT against Adck2 | 1.38
19 | GGACAGCUCUCUCCAUACATT against Tlr9 | 0.653
20 | GAAGUCCUGGGACUUUAUGTT against Nudt14 | 0.208
21 | GCCUUUCUUCAGUGUUCACTT against Gm128 | 0.498
22 | GGUGAUGGAGAAGAGAAGATT against Fam107b | 2.88 (active)
23 | GCAGCUUUGAAAUUGUCCATT against Stard5 | -1.72

Row | Sequence | z-score
24 | GGAGGAAGAAGAGAUACCUTT against Foxh1 | -0.96
25 | GGGCAUACAUAUAACCUAUTT against Fermt2 | -0.285
26 | GCCUCCUACUGGUUCCAAATT against Commd7 | 2.05 (active)
27 | GGAAAGAUUUAUUUUGACGTT against Vnn3 | 0.286
28 | GGAGUUCAAGACGGAGAAGTT against Gpr27 | 0.000428
29 | GGACUACAGUCAUUAUUCATT against Sycp2 | 3.25 (active)
30 | GCUUUAGGUAUGGUCCUAATT against A430072C10Rik | 1.23
31 | GCUUGUGAGUGGAACUUUCTT against Mcm6 | 0.62
32 | CCCAGUUGGUGUUUAUAUATT against Ppp3cb | 0.115
33 | CCCUUGUCCAGUGUGAGUUTT against Tmem184b | 1.07
34 | CCAUCCUUCCGAAAGACGATT against Lcn10 | 0.465
35 | GGAUGAGUUGUCAUUGAUATT against Nck1 | 0.998
36 | GCUACAUGAUUCAGCGGAATT against Itga3 | -1.23
37 | GCAUGUUUCUAAACUUAGUTT against Sh3rf2 | -0.432
38 | GGAUGCUAAUUCAAGUCUUTT against Slc1a7 | 0.292
39 | GGGUUUUAUCAGCUAAAAATT against Plppr4 | 2.29 (active)
40 | GGACAAGCAAGGUCAAUCATT against Taar1 | -1.11
41 | GGAACAGUUACUUGAGAGUTT against Zfp786 | 0.759
42 | GGUGCAGUUUCUCCUCUUUTT against Pla1a | 2.09 (active)
43 | GGCACAAGAUUAUUUAAGUTT against Tmem68 | 0.362
44 | GGAAGGGUAAAUUUAGAAGTT against Arrdc3 | 2.83 (active)
45 | GGUUAAAGUUAAAUCUGUCTT against C6 | -2.35 (active)
46 | CCUUGUUCAAAAAGAUGGCTT against Serpina1f | -2.08 (active)

Row | Sequence | z-score
47 | GGCUUUCUCCAAGCUAUAUTT against Tdgf1 | -1.83
48 | GGAGGAAAAGUAGGUUUGCTT against Peli1 | -0.531
49 | GGAAGAAGAGGAUGAGAUUTT against Clcn6 | -1.73
50 | GCCUGCUAUUUAAUUCAUATT against Fam168a | -0.671
51 | GGAUCAUGCAGACAUGCUGTT against Ggcx | -0.278
52 | GGGAAUACGGAACCUUCUUTT against Olfr683 | 2.04 (active)
53 | GGAAACUAAUUUCAAGCCUTT against Hat1 | 1.19
54 | GGAUUCAGGAACACGGAGATT against D17H6S53E | 2.29 (active)
55 | GCAGAGACGUGAUUGAUCGTT against H2bc18 | -1.17
56 | GGUACUAAAUAAAAGACCGTT against Dsc2 | 1.15
57 | GGAUGUUUUCCCGACAAGATT against Angptl1 | -1.27
58 | GGAUCAGCUGUUGCCAGAGTT against Zfp384 | 0.806
59 | GGGCUACUACAAUGAGUACTT against Phospho1 | 0.412
60 | GGCUUUUUCUACAUGCGCCTT against Olfr1104 | -0.236
61 | GGAAACCUGCUCAUAGUGGTT against Olfr1188 | 0.54
62 | GCCGAGUUUACUUGUUUGATT against Exd1 | 0.554
63 | GCCGUUACUGAGCUGAAAUTT against Allc | -0.866
64 | GGAAGAAAAACAGAGGAGATT against Cts7 | -0.877
65 | GGAAGAACUGAUUGAAGAGTT against Sptlc1 | -0.789
66 | GGAAUCUAGCUGAGAAAAUTT against Lepr | -0.62
67 | GGAUUUCUACCAGCUCGUGTT against Pop5 | 1.62
68 | GGAAGACAACAACCUAGAATT against Rpn1 | -0.894
